Compound activity: PubChem, Broad Institute
The sample as a whole holds a higher share of hits than the screen did.
Tgondii IFNg: T. gondii growth inhibition under IFN-gamma; Toxoplasma gondii growth in IFN-gamma-treated host cells; active compounds read low; activity change, negative = inhibition, % (test concentration not listed); actives 3.8% (n = 69,000); AID 1259416; in the data active = activity change below about -70%, passing the limit was not always enough;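 note: host cells are HeLa cells infected with Toxoplasma gondii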
* hit, by the source's call; i = inactive; ! = repeats disagree.

SMILES | Tgondii IFNg
CN(C)Cc1noc2c1CN(Cc1ccoc1)CC2 | -31.7
O=c1c2ccccc2oc2ccccc12 | 14.8
FC(F)(F)c1cccc(NC(=S)Nc2csc(C(F)(F)F)c2-c2ccccc2)c1 | -96.6*
COc1ccc(-c2nc3c(s2)CN(S(=O)(=O)c2cc(C)cc(C)c2)CC3)cc1 | -116.1*
CN1C(=O)CC(c2cnn(C)c2)C12CCN(C(=O)c1cscn1)CC2 (centres undefined) | 5.5
Cc1cnc(-n2cnnc2)c(-c2ccc(S(C)(=O)=O)cc2)c1 | 1.5
Cn1nccc1-c1cc(C(=O)Nc2nc(-c3ccccn3)cs2)c2ccccc2n1 | -100.9*
Cc1cc(C)n(-c2ncc(C#N)c(N)n2)n1 | 22.2
CCOc1ccc(C(=O)NCCc2sc(-c3ccc(Cl)cc3)nc2C)cc1 | -81.9*
COc1cccc(CN2CCC3(CC2)CC(Nc2ncccn2)C3)n1 | 6.8
Nc1nccc(-c2csc(COc3ccc(Cl)cc3)n2)n1 | 35.4
O=C(CC1N=C2c3ccccc3N=C(SCc3ccc(Cl)cc3)N2C1=O)NCc1cccs1 (centres undefined) | -45.0
COc1ccc(N(Cc2nc(-c3ccc(OC)c(OC)c3)oc2C)S(=O)(=O)c2ccccc2)cc1 | -48.8
Cc1nnc(SC(C)C(=O)Nc2ccc(Cl)cc2)[nH]c1=O (centres undefined) | 21.9
CN(C)c1cccc2c1c(NC(=O)c1cc(Cl)sc1Cl)nn2C | 174.5
COC(=O)c1cccc(-n2nnnc2SCC(=O)Nc2ccc(F)cc2)c1 | -0.5
CCC(C)NC(=O)c1cncc(N(C)S(=O)(=O)c2ccccc2)c1 (centres undefined) | 50.9
CC(C)C(=O)NCCc1csc(C2CCCN(C(=O)/C=C/c3ccccc3Cl)C2)n1 (centres undefined) | -54.5
Cc1ccc(-c2nc(Cn3nnc(C(=O)Nc4cccc(Cl)c4)c3C)c(C)o2)cc1 | 196.3
CN(C)C(=O)CCCn1cnc(-c2ccccc2)c1-c1cc2ccccc2[nH]1 | -5.9
O=C(Cn1ncc2c(N3CCN(c4ccccc4)CC3)ncnc21)Nc1ccc(OC(F)(F)F)cc1 | -51.9
Cn1ccnc1SCCNc1nc(-c2ccccc2)nc2c1CCNC2 | -22.0
CC(NC(=O)c1c(O)c2cccnc2n(-c2cccc(F)c2)c1=O)c1ccc(F)cc1 (centres undefined) | 49.9
Cc1oc(C2CCN(S(=O)(=O)Cc3ccccc3)CC2)nc1C(=O)N1CCCC1 | 3.7
COCCN1C2(CCN(Cc3nccs3)C2)c2ccccc2S1(=O)=O (centres undefined) | 2.7
SMILES | Tgondii IFNg
CC(=O)N1CCC2(CC1)OC(=O)C(C)=C2C(=O)Nc1ccccc1Cl | 25.3
O=C(Cc1ccccn1)N1CC(=O)N2[C@H](C1)[C@@H](c1ccc(C#CCC3CCCC3)cc1)[C@@H]2CO | -49.8
Cc1ccc(C)c(C(=O)Nc2ccc(-c3nc(Cn4cccn4)c(C)o3)cc2)c1 | 126.9
CCCCc1nc2ccccc2c(=O)n1NC(=O)c1c(O)c2ccccc2n(CCC)c1=O | -113.8*
Cc1noc(C)c1C(=O)Oc1ccccc1 | -14.1
c1cnc2c(c1)ccc1cccnc12 | -96.2*
N#Cc1ccc(-c2ccc([C@@H]3[C@@H]4CN(C(=O)Nc5ccc6c(c5)OCO6)C[C@H]3N4)cc2)cc1 | -49.5
COC(=O)C[C@H]1CC[C@H]2[C@@H](COC[C@@H](O)CN2S(=O)(=O)c2cn(C)cn2)O1 | -20.2
CCn1c(-c2cc(NC(=O)c3cncc(Br)c3)n[nH]2)cc2ccc(OC)cc21 | -84.9*
Cc1[nH]nc2ccc(-c3cncc(OC[C@@H](N)Cc4ccccc4)c3)cc12 | -77.7*
O=C(c1ccco1)N1CCN(c2nc(-c3ccc(Cl)cc3)nc3ccccc23)CC1 | -86.9
COc1ccc(OC)c(S(=O)(=O)NCc2nc(-c3ccc(C)cc3)oc2C)c1 | -86.8*
Cc1ccc(C(=O)Nc2ccc(S(=O)(=O)O)c3cc(S(=O)(=O)O)cc(S(=O)(=O)O)c23)cc1NC(=O)c1cccc(NC(=O)Nc2cccc(C(=O)Nc3cc(C(=O)Nc4ccc(S(=O)(=O)O)c5cc(S(=O)(=O)O)cc(S(=O)(=O)O)c45)ccc3C)c2)c1 | -4.2
CN(C)C(=O)N1C[C@H]2COC[C@@]2(c2nnc(C3CC3)o2)C1 | -52.8
COc1ccccc1C(=O)N1CCc2c([nH]c3ccccc23)C1c1ccccc1 (centres undefined) | 57.9
O=S(=O)(Cc1ccccc1)N1CCC(c2nc(-c3ccccc3Cl)no2)CC1 | 4.4
CC(C)N1CCOCC2(CCCN(C(=O)Cc3ccsc3)C2)C1 (centres undefined) | -3.1
Cc1ccc(C2c3[nH]c4ccccc4c3CCN2C(=O)c2ccccc2Br)cc1 (centres undefined) | 43.0
c1ccc(-c2csc3ncnc(NCC4CCCO4)c23)cc1 (centres undefined) | -60.0
